# Data reported in PubChem BioAssay (EPA / NIEHS).
# Values joined by “and” are separate entries in the source; they are usually repeats but may differ in a detail not shown here. Equal values may be shown once. Inconclusive results are not listed. Some compounds were tested as several samples or in several runs, with calls that do not always agree. Active and inactive are the calls of the source. How the source made its calls: active means hit-call score of the fitted dose curve at least 0.9, where 1 is the maximum; inconclusive means response in the unintended direction; inactive means score below 0.9.
# Target: Nuclear receptor subfamily 4 group A member 2 (Homo sapiens) (UniProt P43354)
# Sequence (P43354 whole entry, looked up): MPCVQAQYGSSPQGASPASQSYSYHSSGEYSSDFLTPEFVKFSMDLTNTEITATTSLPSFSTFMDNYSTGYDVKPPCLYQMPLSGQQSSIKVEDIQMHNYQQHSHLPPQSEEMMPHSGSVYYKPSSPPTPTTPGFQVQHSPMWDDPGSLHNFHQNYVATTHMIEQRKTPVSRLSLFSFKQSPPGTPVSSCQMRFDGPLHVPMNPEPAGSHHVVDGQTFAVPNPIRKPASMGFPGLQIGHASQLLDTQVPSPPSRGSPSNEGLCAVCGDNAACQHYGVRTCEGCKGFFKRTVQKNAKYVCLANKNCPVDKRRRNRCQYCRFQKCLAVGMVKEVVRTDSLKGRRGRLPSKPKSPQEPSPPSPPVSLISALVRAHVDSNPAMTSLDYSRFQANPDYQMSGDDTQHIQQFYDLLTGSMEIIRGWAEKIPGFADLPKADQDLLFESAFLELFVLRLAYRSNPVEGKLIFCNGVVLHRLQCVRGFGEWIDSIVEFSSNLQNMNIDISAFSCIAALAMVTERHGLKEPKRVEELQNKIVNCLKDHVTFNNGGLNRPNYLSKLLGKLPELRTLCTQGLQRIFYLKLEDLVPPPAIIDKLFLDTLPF
# Assay: ATG_NURR1_TRANS: Attagene TRANS-FACTORIAL HepG2 Assay for human Nuclear Receptor Related Protein 1 (NURR1) (AID 2282985)
# Settings: HepG2 Attagene TRANS reporter, mRNA readout
# Protocol: ATG_TRANS is a cell-based, multiplexed-readout assay that uses HepG2, a human liver cell line, with measurements taken at 24 hours after chemical dosing in a 24-well plate.ATG_NURR1_TRANS is one of 30 assay component(s) measured or calculated from the ATG_TRANS assay. It is designed to make measurements of mRNA induction, a form of inducible reporter, as detected with fluorescence intensity signals by Reverse transcription polymerase chain reaction (RT-PCR) and Capillary electrophoresis technology.Data from the assay component ATG_NURR1_TRANS was analyzed into 1 assay endpoint. This assay endpoint, ATG_NURR1_TRANS, was analyzed in the positive analysis fitting direction relative to DMSO as the negative control and baseline of activity. Using a type of inducible reporter, measures of mRNA for gain-of-signal activity can be used to understand the reporter gene at the transcription factor-level as they relate to the gene NR4A2. Furthermore, this assay endpoint can be referred to as a primary readout, because this assay has produced multiple assay endpoints where this one serves a reporter gene function. To generalize the intended target to other relatable targets, this assay endpoint is annotated to the nuclear receptor intended target family, where the subfamily is orphan.
# Human liver HepG2 cells are transiently transfected with multiple reporter transcription units (MRTUs) in 6-well plates using FuGene 6 reagent (Roche; 3 ml FuGene/1 mg DNA). The MRTU constructs are regulated by a cis-regulating element (promoter). […] A major difference between the CIS and TRANS system is that in CIS activities of endogenous TFs are measured, whereas the TRANS assay evaluates changes in activities of exogenous, chimeric NR-Gal4 proteins. […] At the end of 24 hour incubation, total RNA was isolated using TriZol reagent (Invitrogen). The isolated RNA is then reverse-transcribed using oligo(dT) primer and Mo-MLV reverse transcriptase (Invitrogen) with DNAse I (Ambion) treatment for 30 min. The one-tenth of the produced cDNA was amplified by PCR using Taq DNA polymerase (Invitrogen) and two reporter sequence-specific primers. The PCR products were fluorescently labeled by primer extension with 6-arboxyfluorescein (6-FAM) 5'-labeled reporter sequence-specific primer (2 min at 95 C, 20 s at 68 C and 10 min at 72 C) and these products were digested with 5U of HpaI (New England Biolabs) for 2h at 37 C. The fragments were purified using Qiaquick PCR columns (Qiagen), analyzed on an ABI 3130xL genetic analyzer (Applied Biosystems) with peak positions identified by using a set of X-rhodamine (ROX)-labeled MapMarker1000 molecular weight standards (BioVentures). The raw capillary electrophoresis data was processed using Attagraph software (Attagene).
Structure (SMILES),outcome,AC50
Cc1cc(F)ccc1-c1cc(N2CC[C@@H](O)[C@H]2CO)ncc1N(C)C(=O)C(C)(C)c1cc(C(F)(F)F)cc(C(F)(F)F)c1,inactive,–
CC(C)(c1cc(Br)c(O)c(Br)c1)c1cc(Br)c(O)c(Br)c1,inactive,–
Clc1ccccc1C(c1ccccc1)(c1ccccc1)n1ccnc1,inactive,–
CCCCCCCCCCCC[N+](C)(C)C,inactive,–
O=C1c2ccccc2C(=O)N1CCc1noc(-c2ccc(CN3CCCCCC3)s2)n1,inactive,–
Cc1ccc2oc(CN(Cc3ccccc3)C(=O)Nc3c(F)cc(F)cc3F)c(-c3ccc(Cl)cc3)c2c1,inactive,–
CCCCCCCCCC(=O)O,inactive,104 µM (active)
O=C(Nc1ccc(Cl)cc1)Nc1ccc(Cl)c(Cl)c1,inactive,–
NC(=O)c1nc(-c2cccc(-c3cc(F)ccc3OCC(F)(F)C(F)(F)F)c2)n[nH]1,–,50.1 µM (active)
CCN(Cc1cccnc1)C(=O)c1cccc(Cl)c1[C@]1(C)C(=O)N(Cc2ccc(OC)cc2OC)c2ccc(Cl)cc21,–,8.74 µM (active)
O=C(OCCCCCCOC(=O)c1ccccc1)c1ccccc1,inactive,–
CCCCOC(=O)CC(CC(=O)OCCCC)(OC(C)=O)C(=O)OCCCC,inactive,–
O=C(O)Cn1c(=O)n(Cc2ccc(Br)cc2F)c(=O)c2ccc(Cl)cc21,inactive,–
O=C1CCC(C2CCCCC2)CC1,inactive,–
Cc1ccc(C(C)C)cc1,inactive,–
COc1ccc2cc(S(=O)(=O)N[C@H](CC(=O)N[C@H](Cc3ccc(CN4[C@H](C)CCC[C@@H]4C)cc3)C(=O)N(C)C(C)C)c3ccc4c(c3)OCO4)ccc2c1,inactive,–
O=c1c(-c2ccc(O)cc2)coc2cc(O)cc(O)c12,inactive,–
O=CCCCC=O,inactive,–
CCCCCCCCN(C)CCCCCCCC,inactive,–
CN1C(=O)N(c2ccccc2Br)Cc2cnc(Nc3ccc4c(c3)OCC(CO)O4)nc21 (stereo not given),inactive,–

Structure (SMILES),outcome,AC50
CCCCCCCCOc1ccc(C(=O)c2ccccc2)c(O)c1,inactive,–
CCCCCCCC[Si](OCC)(OCC)OCC,inactive,–
O=C(O)Cc1cc(I)c(Oc2ccc(O)c(I)c2)c(I)c1,–,82 µM (active) and 100 µM (active)
NCc1cccc(C2CCN(C(=O)c3ccc(C#Cc4ccccc4F)o3)CC2)c1,inactive,–
C[C@]12CC[C@@H]3c4ccc(O)cc4CC[C@H]3[C@@H]1CCC2=O,inactive,–
CCCCCc1ccc(N)cc1,inactive,–
CN1C(=O)CC[C@H]1c1cccnc1,inactive,–
CC1(C)NC(=O)N(c2ccc([N+](=O)[O-])c(C(F)(F)F)c2)C1=O,inactive,–
Cc1cc2c(cc1C(F)(F)F)N(C(=O)Nc1ccc(Oc3cccnc3C)nc1)CC2,inactive,–
COCC(C)OCC(C)OCC(C)O (stereo not given),inactive,–
CC(C)(C)c1cc(/C=C2\SC(N)=NC2=O)cc(C(C)(C)C)c1O,inactive,–
CCO[Si](CCCNC(N)=O)(OCC)OCC,inactive,–
CC[C@H](NC(=O)c1cc(F)ccc1NS(=O)(=O)c1cccc2cccnc12)c1ccccc1,inactive,–
CC(=O)N1CCN(c2ccc(OC[C@H]3CO[C@](Cn4ccnc4)(c4ccc(Cl)cc4Cl)O3)cc2)CC1,–,43.7 µM (active)
c1ccc2n[nH]nc2c1,inactive,–
CCCCCCCCCCCO,inactive,–
CCCCCCCCOC(=O)c1cc(O)c(O)c(O)c1,–,24.2 µM (active)
CCCOC(=O)c1cc(O)c(O)c(O)c1,inactive,–
C[C@]12CC[C@@H]3c4ccc(O)cc4CC[C@H]3[C@@H]1CC[C@H]2O,inactive,–
